Screening results (PubChem BioAssay)
In the library only some 3.5% were active in any assay of this set; here they are far more common.
TEAD-YAP inh – TEAD-YAP interaction inhibition. HEK-TIYL cells, TEAD-Gal4/YAP UAS-luciferase luminescence. inhibition, % at 9.12 µM. 640,000 compounds, 1.4% hits. AID 1259422; in the data active = inhibition above about 32%;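 also: 0% = median of test compound wells and 100% = reference inhibitor wells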
GPR151 activ – activates the human receptor GPR151; Q8TDV0; PathHunter beta-arrestin GPR151 cells, luminescence; activation, % at 11.2 µM; 650,000 compounds, 1% hits; in the data active = activation above about 4.9%;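 also: 0% = median of compound wells and 100% = cells with positive control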
Target sequence (Q8TDV0 whole entry, looked up): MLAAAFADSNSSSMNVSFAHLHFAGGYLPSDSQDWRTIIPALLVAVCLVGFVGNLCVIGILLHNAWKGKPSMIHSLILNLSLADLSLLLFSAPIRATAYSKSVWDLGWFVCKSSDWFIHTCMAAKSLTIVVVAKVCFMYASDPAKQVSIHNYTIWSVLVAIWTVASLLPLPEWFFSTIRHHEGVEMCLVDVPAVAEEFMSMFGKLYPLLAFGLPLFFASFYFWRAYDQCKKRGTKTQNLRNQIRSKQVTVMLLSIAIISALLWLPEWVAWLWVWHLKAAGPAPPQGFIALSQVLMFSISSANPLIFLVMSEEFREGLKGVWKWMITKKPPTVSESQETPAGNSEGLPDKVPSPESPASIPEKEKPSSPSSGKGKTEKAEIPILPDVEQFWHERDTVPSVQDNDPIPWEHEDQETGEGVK
MITF inh – inhibitors of human MITF | AlphaScreen MITF homodimerization, bead proximity signal | inhibition, % at 2.6 µM | 650,000 compounds, 0.91% hits | AID 1259374; in the data active = inhibition above about 50%;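 also: 0% = vehicle wells with protein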
FBW7 act – human FBW7 E3 ligase activation, primary screen; AlphaScreen FBW7–phospho-cyclin E peptide binding, activator screen; Q969H0; AID 1259310; normalized activity (activation), % at 26.1 µM; 650,000 compounds, 0.13% hits; in the data active = normalized activity above about 1.9%;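 also: purified mutant Fbw7 with reduced substrate affinity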
GPR151 confirm – confirmation of human GPR151 activators. GPR151 PathHunter beta-arrestin cells, luminescence, 90 min; % of EA-reagent control over plate median. 6,700 tested, under 10 active. activation, % at 11.2 µM. AID 1508609. shares compounds with GPR151 activ;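 active = mean percent activation across replicates above the confirmation screen cutoff of 4.91%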
GPR119 ag – activates human GPR119 in a GPR151 counter-screen; shares compounds with GPR151 activ; GPR119 PathHunter beta-arrestin cells, luminescence, 90 min; 0 = compound-well median, 100 = enzyme-acceptor control; activation, % at 11.2 µM; 6,700 compounds, 0.3% hits;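 active = mean percent activation in the counterscreen above 29.09%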;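 also: counterscreen on off-target GPR119 to flag nonselective hits from the GPR151 activator screen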
* hit, by the source's call; nt = no result given; ! = a repeat was not active.

SMILES | TEAD-YAP inh | GPR151 activ | MITF inh | FBW7 act | GPR151 confirm | GPR119 ag
COc1cccc([C@H](C)NC(=O)c2cn(CCN3CCCC3)c3cc(-c4cn[nH]c4)ccc23)c1 | -3 | 11* | 16 | 0 | 0 | 1
CCn1c(/C=C/C=C2\N(C)c3ccccc3C2(C)C)[n+](Cc2ccccc2)c2ccccc21 | 92* | 8.7* | -5 | 0 | 3 | 27
C=CCN1C(=O)/C(=C/c2ccc(Cl)cc2Cl)C(=O)NC1=S | 4 | 9.1* | 9 | 0 | -1 | -8
C[C@H]1C/C=C/[C@H]2[C@@H]3O[C@]3(C)[C@@H](C)[C@H]3[C@H](Cc4ccccc4)NC(=O)[C@]32OC(=O)O/C=C/[C@](C)(O)C1=O | -2 | 11* | 12 | 0 | 0 | -5
CCC(C)N1CCN(Cc2cccc(Cl)c2)CC1 (configuration not stated) | 3 | 1 | 27 | 0 | nt | nt
O=[N+]([O-])c1ccc(NC(c2ccccc2)P(=O)(Oc2ccccc2)Oc2ccccc2)cc1 (configuration not stated) | -2 | -1 | -11 | 0 | nt | nt
CCOP(=O)(C(NC(=O)OC)=C(Cl)Cl)c1ccccc1 (configuration not stated) | 3 | -1 | 3 | 0 | nt | nt
C[C@@H]1O[C@@H](O[C@H]2C[C@@H](O)[C@]3(CO)[C@H]4[C@H](O)C[C@]5(C)[C@@H](C6=CC(=O)OC6)CC[C@]5(O)[C@@H]4CC[C@]3(O)C2)[C@H](O)[C@H](O)[C@H]1O | 103* | 5.7*! | 7 | 0 | 3 | 128*
COc1cccc(C(c2c(O)[nH]c(=S)[nH]c2=O)N2CCOCC2)c1OC (configuration not stated) | -12 | 0 | 9 | 0 | nt | nt
CCN(Cc1ccccc1)C(=O)C(Cl)(Cl)Cl | 5 | 6.0* | 2 | 0 | -1 | 2
O=C(c1cc(-c2ccccc2)on1)N1CCC2(CC1)OCCO2 | -52 | -5 | 4 | 0 | nt | nt
C[C@@H]1O[C@H](C[N+](C)(C)C)C[C@H]1O | 5 | 5.9*! | -1 | 0 | 0 | 6
C[C@H](N)[C@H](O)c1ccc(O)c(O)c1 | -2 | 5.7*! | 84* | 0 | 1 | 5
CC(C)(C)c1cc(C=C(C#N)C#N)cc(C(C)(C)C)c1O | 91* | 6.4* | -5 | 0 | 1 | 18
COc1ccc(CC(=O)N2CCN(Cc3nc(-c4ccc(Cl)cc4)cs3)CC2)cc1OC | 61* | 15* | 8 | 1 | 0 | 4
Oc1ccc(CN2CCN(c3ccc(Cl)cc3)CC2)cc1 | -3 | 2 | 11 | 0 | nt | nt
CN1CCN(Cc2ccccc2O)CC1 | 18 | 2 | 1 | 0 | nt | nt
CN1CCN(Cc2ccc(Cl)cc2)CC1 | -1 | -1 | 39 | 0 | nt | nt
CC[n+]1c(/C=C/C=C2\N(C)c3ccccc3C2(C)C)n(-c2ccccc2)c2cc(Cl)ccc21 | 90* | 8.3* | -24 | 0 | 3 | 20
CN1C(=O)NC(=O)/C(=C/c2ccc(-c3ccccc3[N+](=O)[O-])o2)C1=O | 4 | 5.0* | 1 | 0 | -1 | -14
CCN1CCN(Cc2ccc(OC)cc2OC)CC1 | -5 | 0 | 6 | 0 | nt | nt
CCOC(=O)Cn1nnnc1C(c1ccc(F)cc1)N1CC=C(c2ccc(F)cc2)CC1 (configuration not stated) | 12 | -3 | 13 | 1 | nt | nt
Cc1ccc2c(c1)CNc1ccccc1O2 | -5 | 5.2* | 6 | 0 | 0 | -9
O=C(O)CC1(CC(=O)N2CCC3(CC2)OCc2cc(F)ccc2O3)CCCC1 | 6 | 0 | -2 | 0 | nt | nt
CCN1CCN(Cc2cc(Br)cc(OC)c2O)CC1 | -2 | 6.6* | 31 | 0 | 0 | -1
SMILES | TEAD-YAP inh | GPR151 activ | MITF inh | FBW7 act | GPR151 confirm | GPR119 ag
Cc1cc([N+](=O)[O-])c(Cl)cc1NC(=O)c1ccc(Br)o1 | 8 | -1 | 16 | 0 | nt | nt
O=[N+]([O-])N=C1NCN(C2CCN(Cc3ccccc3)CC2)CN1 | -10 | 5.5* | -3 | 0 | 1 | 1
CC(C#N)CN1CC2(C)CC1CC(C)(C)C2 (configuration not stated) | -1 | 0 | 39 | 0 | nt | nt
CC[n+]1c(/C=C/C=C2\N(C)c3ccccc3C2(C)C)n(-c2ccccc2)c2ccc(C)cc21 | 91* | 11* | -8 | 0 | 3 | 39*
O=C(O)CCn1cc(C=C2C(=O)NC(=O)NC2=O)c(-c2ccc(Br)cc2)n1 | 15 | 5.4* | 1 | 0 | 3 | -3
O=C1Nc2ccc(Cl)cc2C(c2ccccc2Cl)=NC1O (configuration not stated) | -18 | 6.8* | 6 | 0 | 1 | -5
Cc1[nH]c2c(Cl)ccc(Cl)c2c1CCN | -1 | 6.8* | 0 | 0 | 0 | 1
COc1cccc(OC)c1C1=NCC(=O)Nc2c1oc1ccc(Br)cc21 | 58* | 5.7* | 5 | 0 | 0 | -4
Fc1ccccc1CN1CCN(Cc2ccc(Cl)cc2)CC1 | 2 | 1 | 50 | 0 | nt | nt
CCOC(=O)C1C2NC(=S)N(c3ccccc3)C1(C)Oc1c(OCC)cccc12 (configuration not stated) | -7 | 0 | 35 | 0 | nt | nt
CCOC(=O)c1cccc(NC(=O)CCc2nc(C3=CCN(C)CC3)no2)c1 | 12 | 2 | 9 | 1 | nt | nt
Cc1cc2oc(=O)c3c(c2c(O)c1CN1CCN(C)CC1)CCCC3 | 6 | 9.3* | -16 | 0 | 0 | 8
O=[N+]([O-])c1ccc(N2CCNCC2)cc1NCCO | -25 | 0 | 3 | 0 | nt | nt
COc1nc(N2CCN(C)CC2)nc(N)c1[N+](=O)[O-] | -1 | -1 | 6 | 0 | nt | nt
COc1cccc(CN2CCN(C(C)C)CC2)c1 | 4 | 1 | 46 | 0 | nt | nt
COc1ccccc1OCCCn1c(C)c(C=O)c2ccccc21 | 0 | 2 | -11 | 0 | nt | nt
O=c1oc2ccccc2c2c1C(c1ccncc1)c1c(c3ccccc3oc1=O)O2 | -6 | -1 | -3 | 0 | nt | nt
COc1ccc2oc3c(c2c1)NC(=O)CN=C3c1ccccc1 | -11 | 6.9* | 13 | 0 | 1 | -1
COc1cc(C=C2C(=O)NC(=S)NC2=O)ccc1OC(=O)c1ccc(C)cc1 | 1 | 6.6* | 13 | 0 | -1 | 2
CC(C)P(=O)(Nc1ccccc1)C(C)C | 4 | 8.0* | 1 | 0 | 0 | 7
COc1cc(C2C([N+](=O)[O-])=C(N)Oc3c2c(=O)oc2ccccc32)ccc1O (configuration not stated) | 26 | 5.7* | 3 | 0 | 0 | -4
